HT1080-NT tox = qHTS for induction of synthetic lethality in tumor cells producing 2HG: qHTS for the HT-1080-NT fibrosarcoma cell line | HT-1080-NT fibrosarcoma viability, CellTiter-Glo ATP luminescence, 48 h | Potency, µM (doses to about 46.1 µM), without a hit: at the top dose activity, negative = less viability, usual class: cytotoxic | actives 1.6% (n = 360,000) | AID 686970, 2013;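 note: NT is the 2HG producing partner of a matched IDH1 knockdown line; potency is the fitted concentration of half-maximal effect; 0% = DMSO-treated cells and -100% = media-only wells without cells; nearly all actives have a fitted effect of over 55% in size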
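Toxicity toward the 2HG-producing NT line was scored as %Activity, normalised to DMSO and no-cell wells, from CellTiter-Glo luminescence after 48 hours' treatment.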
HT1080 IDH1KD tx = qHTS for induction of synthetic lethality in tumor cells producing 2HG: qHTS for the HT-1080-IDH1KD cell line. HT-1080 IDH1 knockdown viability, ATP luminescence, 48 h. Potency, µM (titrated, usually from 46.1 µM), without a hit: at the top dose activity, negative = toxicity, actives largely listed as cytotoxic. actives 2% (n = 360,000). AID 686971, 2013;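 note: potency is the fitted concentration of half-maximal effect; 0% = DMSO wells and -100% = cell-free medium wells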
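Viability of IDH1-knockdown HT-1080 fibrosarcoma cells was assessed by CellTiter-Glo after 48 h at 37 °C with titrated compound; concentration-effect curves were classified by fit quality and response size.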
12-LOX inh = Primary qHTS assay for inhibitors of human arachidonate 12S-lipoxygenase (ALOX12): Round 2. Polyunsaturated fatty acid lipoxygenase ALOX12 (Homo sapiens), P18054. purified 12hLO, xylenol orange hydroperoxide absorbance. Potency, µM (highest dose often 108 µM), for inactives: top-dose activity change, negative = inhibition, most hits filed as inhibitors. actives 1.1% (n = 580,000). AID 1671190, 2021; note: potency is the fitted concentration of half-maximal effect
Target sequence (P18054 whole entry, looked up): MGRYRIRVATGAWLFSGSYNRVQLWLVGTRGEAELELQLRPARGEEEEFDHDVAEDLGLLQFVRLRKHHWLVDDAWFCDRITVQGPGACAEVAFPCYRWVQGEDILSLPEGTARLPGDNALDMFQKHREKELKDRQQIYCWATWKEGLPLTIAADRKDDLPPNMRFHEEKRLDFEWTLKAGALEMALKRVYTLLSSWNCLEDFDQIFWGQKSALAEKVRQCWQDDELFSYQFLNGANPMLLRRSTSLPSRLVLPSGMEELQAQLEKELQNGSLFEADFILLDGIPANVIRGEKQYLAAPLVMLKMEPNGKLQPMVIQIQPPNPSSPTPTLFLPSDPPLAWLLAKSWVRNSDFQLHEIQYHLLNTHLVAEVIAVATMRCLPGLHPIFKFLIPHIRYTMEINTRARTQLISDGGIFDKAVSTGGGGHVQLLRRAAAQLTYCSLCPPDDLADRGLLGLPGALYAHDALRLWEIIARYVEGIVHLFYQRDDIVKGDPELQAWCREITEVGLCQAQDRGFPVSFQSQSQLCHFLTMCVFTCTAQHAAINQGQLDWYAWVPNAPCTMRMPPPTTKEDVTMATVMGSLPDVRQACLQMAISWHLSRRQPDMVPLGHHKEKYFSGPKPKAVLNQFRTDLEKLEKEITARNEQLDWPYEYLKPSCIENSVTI
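Purified human 12hLO at 150 nM in 25 mM Hepes, 0.01% Triton X-100, pH 7.0, preincubated 15 min at room temperature with compound. Reaction started with 40 uM arachidonic acid, 30 min at room temperature. Hydroperoxide measured by Fe-xylenol orange, 573/405 nm absorbance ratio.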
IL1B secr inh = qHTS for Inhibitors of Inflammasome Signaling: IL-1-beta AlphaLISA Primary Screen; THP-1 LPS/ATP IL-1B secretion, AlphaLISA, 16 h; hits give low values; activity change, % at 57.5 µM; actives 4.7% (n = 360,000); AID 743279, 2014; in the data active = activity change below about -50%; inconclusive = mostly about -30% to -49%
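THP-1 cells pretreated 1 hr with compounds (up to 57.5 uM final), then stimulated with LPS (250 ng/mL final) plus ATP (1.25 mM final); secreted IL-1B measured by AlphaLISA after 16 hr, decreased signal indicating inhibition.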
TDP1 cell CPT = qHTS for Inhibitors of human tyrosyl-DNA phosphodiesterase 1 (TDP1): qHTS in cells in presence of CPT | chicken DT40 Tdp1-/-;hTDP1 cells + 20 nM CPT, ATP luminescence, 48 h | Potency, µM (doses to about 46.2 µM), for the others: at the top dose activity change, negative = growth inhibition, hits mostly inhibitors | actives 12% (n = 420,000); note: potency is the fitted concentration of half-maximal effect; nearly all actives have a fitted effect of over 55% in size
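Cell growth measured by CellTiter-Glo luminescence after a minimum 48 h, 37 C compound exposure with 20 nM CPT in Tdp1-knockout DT40 cells stably expressing hTDP1, seeded 400/well; qHTS titration format.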
TDP1 cell noCPT = qHTS for Inhibitors of human tyrosyl-DNA phosphodiesterase 1 (TDP1): qHTS in cells in absence of CPT. actives 15% (n = 420,000). DT40 Tdp1-/- hTDP1 cells, no CPT, ATP luminescence, 48 h. Potency, µM (titrated, usually from 46.2 µM), inactives show at the highest dose activity change, negative = growth inhibition, actives largely listed as inhibitors. AID 686978, 2013; note: potency is the fitted concentration of half-maximal effect; nearly all actives have a fitted effect of over 55% in size
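DT40 Tdp1-/-;hTDP1 cells, no CPT (DMSO vehicle only), 400 cells/well; compounds pin-transferred; ≥48 hr, 37 °C; CellTiter-Glo 30 min RT dark, luminescence read.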
* marks the source's active call; other numbers are inactive results; u = inconclusive; x = no result given; [ ] = another dose, or the depositor's remark. This excerpt belongs to a sample that is enriched for hits. Unless noted, calls come from the whole dose curve; as a rule, active = well fitted curve in the direction sought with a large enough effect; inconclusive = small, poorly fitted or top-dose-only effect, or another doubt; inactive = no such curve, though single readings can be large; an effect the other way counts as inactive or inconclusive. Unless noted, % is set by controls: 0 for no effect and ±100 for the full control effect.

SMILES	HT1080-NT tox	HT1080 IDH1KD tx	12-LOX inh	IL1B secr inh	TDP1 cell CPT	TDP1 cell noCPT
CN(Cc1ccccc1)C(=O)c1ccc(Nc2nc(C(N)Cc3ccc(C(F)(F)F)cc3)cs2)nc1 (stereo not given)	x	x	u	-105.3*	11.6µM*	11.6µM*
CCNC(=O)N1CCc2cc(OC)c(OC)cc2C1CNC(=O)c1ccc(C)cc1 (stereo not given)	x	x	-5.8%	x	x	x
COc1ccc(NC(=O)c2cc(S(=O)(=O)N3CCCCC3)c[nH]2)c(OC)c1	-6.3%	-8.1%	-22.3%	-2.7	-20.1%	-29.3%
CON(C)C(=O)C(C)(C)CC#CCN(CC#Cc1ccccc1)S(=O)(=O)c1ccc(C)cc1	x	x	-8.9%	x	x	x
COc1ccc(NC(=O)CSc2nnc(NC(=O)c3ccccc3C(=O)O)s2)cc1	-7.3%	-5.6%	u	-10.5	25.9µM*	u
COc1cccc(N2C(N)=NC(N)=NC2(C)C)c1	6.51µM*	2.31µM*	19.7%	10.6	5.17µM*	1.03µM*
NC(N)=NCCNS(=O)(=O)c1cccc2cnccc12	x	x	8.7%	x	0.2%	-5.6%
Cc1ccc(CN(Cc2ccco2)C(=O)c2cccc(C)c2)cc1	x	x	-2.1%	x	14.6µM*	16.4µM*
Cc1ccc(Cc2c(-c3ccc(Cl)cc3)nc3cc(C)c(Br)c(C)n23)cc1	-6.2%	-5.6%	8.91µM*	0.0	u	-13.8%
CCOC(=O)N1CCN(C(=O)CCN2C(=O)/C(=C\c3ccc(OC)c(OC)c3)SC2=S)CC1	-0.5%	0.6%	0.3%	-2.6	-0.9%	-5.7%
O=C1CCC2(C(=O)NCCN3CCCCC3)CCCC=C2N1C1CCCC1 (stereo not given)	x	x	51.0%	x	x	x
CCC1=Nc2cc(C(=O)NCc3ccccc3Cl)ccc2Sc2ccc(C)cc21	x	x	0.2%	x	5.17µM*	3.26µM*
c1ccc2c(CN3CCn4c(nnc4C4CCCNC4)C3)cccc2c1 (stereo not given)	x	x	3.1%	x	x	x
O=C(CCN1C(=O)/C(=C\c2ccccc2)SC1=S)N1CCCCC1	-1.0%	u	-0.7%	-99.6*	9.2µM*	10.3µM*
CC[C@H](C)[C@@H](C(=O)NCCCCCCCCCCC(=O)N1CCN(C(=O)OC(C)(C)C)CC1)n1cc(CCCCCNC(=O)OC(C)(C)C)nn1	-10.9%	-8.4%	-21.5%	35.2	4.61µM*	5.8µM*
O=C(NCC1CCCO1)C1CCN(c2cc(C(F)(F)F)ncn2)CC1 (stereo not given)	x	x	9.0%	x	x	x
CCn1cc(C(=O)N2CCN(c3ccc(OC)cc3)CC2)c2cc(OC)c(OC)cc2c1=O	-0.4%	4.9%	-1.8%	1.7	10.2%	-12.1%
CCOc1ccc(/C=C/c2[nH]c(=O)[nH]c(=O)c2[N+](=O)[O-])cc1	21.3%	9.6%	199.7%	16.2	-8.7%	-1.1%
CCCCc1ccc(S(=O)(=O)NC(=O)C2(C)CCN2C(=O)CC2CC2)cc1 (stereo not given)	2.9%	1.9%	0.4%	12.9	-1.3%	-1.0%
CN1CCN(c2ccc(CNC(=O)C3Cc4c(-c5ccccc5Oc5ccccc5)ccnc4O3)cc2)CC1 (stereo not given)	u	20.6µM*	-29.3%	u	u	u
O=c1c2ccccc2nc(SCc2ccc([N+](=O)[O-])cc2)n1-c1ccccc1	-3.8%[9.24 µM]	-1.0%	0.0%	-15.9	u	u
N#CCCN(C(=O)CSc1nnnn1-c1cccc(Cl)c1)c1ccc(F)cc1	x	x	1.9%	x	x	x
Cc1cccc(C)c1NC(=S)NCCc1ccc(O)c(O)c1	-4.9%	-9.4%	35.5µM*	11.6	16.4µM*	13µM*
